The record followed here is PubChem BioAssay (Tox21).

A number with no mark means an inactive call. Inconclusive results are not listed. Active and inactive are the calls of the source. Unless noted, the call rests on the fitted dose curve; in most records, active means well fitted curve in the direction sought with a large enough effect in the repeat runs; inconclusive means weak or mixed curves; inactive means no such curve, though single readings can be large; an effect the other way counts as inactive or inconclusive.

The nature of assay [1]: qHTS assay to test for compound auto fluorescence at 535 nm (green) in HEK293 cells (AID 720680). In general terms: In qHTS, concentration-response curves come from the screen itself.
A short description of assay [2]: qHTS assay to test for compound auto fluorescence at 460 nm (blue) in HEK293 cell free culture (AID 720681). Put shortly:
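Compounds were added to cell-free DMEM with 10% FBS and fluorescence read directly. The blue channel used 405 nm excitation and 460 nm emission, with triamterene as the reference fluorophore.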

The nature of assay [3]: qHTS assay to test for compound auto fluorescence at 535 nm (green) in HEK293 cell free culture (AID 720682). Summed up: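 Cell-free medium (DMEM, 10% FBS) receives compound or DMSO by pintool. Plate read directly at Ex 485/Em 535 nm. Signal converted to fluorescein equivalency.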
Assay [4] is described as follows: qHTS assay to test for compound auto fluorescence at 590 nm (red) in HEK293 cell free culture (AID 720683). Summed up:
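Cell-free wells of DMEM with 10% FBS received compound, and intrinsic fluorescence was read at excitation/emission 540/590 nm. Values expressed as equivalence to Rose Bengal sodium.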

The nature of assay [5]: qHTS assay to test for compound auto fluorescence at 590 nm (red) in HepG2 cell free culture (AID 720684). Put shortly: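 Rose Bengal sodium served as the reference for red signal. Test compounds were dispensed into serum-containing MEM (10% FBS) without cells, and plates were read at 540/590 nm.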
Assay [6] in a line: qHTS assay to test for compound auto fluorescence at 460 nm (blue) in HepG2 cell free culture (AID 720685). Summed up:
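Cell-free plates of MEM plus 10% FBS received 23 nL compound or DMSO vehicle; blue-channel (405/460 nm) intensity scored against triamterene as reference fluorophore.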

A short description of assay [7]: qHTS assay to test for compound auto fluorescence at 535 nm (green) in HepG2 cell free culture (AID 720686).
Assay [8] is described as follows: qHTS assay to test for compound auto fluorescence at 460 nm (blue) in HepG2 cells (AID 720687). Put shortly:
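HepG2 cells in MEM with 10% FBS, attached overnight at 37 C, were exposed to compound or DMSO for 1 hr at 37 C, 5% CO2. Blue fluorescence was read at 405/460 nm, with triamterene as reference fluorophore.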

Assay [9] is described as follows: qHTS assay to identify small molecule antagonists of the glucocorticoid receptor (GR) signaling pathway - cell viability counter screen (AID 720693). Further: nearly all actives have a fitted effect of over 55% in size.
A short description of assay [10]: qHTS assay for identifying genotoxic compounds that show differential cytotoxicity against isogenic chicken DT40 cell lines with known DNA damage response pathways - wild type cell line (AID 743012). Further: nearly all actives have a fitted effect of over 60% in size. Further: potency means the concentration at half of the fitted maximal effect. Summed up: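 Viability of DNA repair-proficient chicken DT40 cells was assessed by CellTiter-Glo luminescence following 40 h compound exposure at 37 C/5% CO2.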
Assay [11] is described as follows: qHTS assay to identify small molecule antagonists of the androgen receptor (AR) signaling pathway - cell viability counter screen (AID 743033; further: nearly all actives have a fitted effect of over 45% in size).
Assay [12] concerns the target Androgen receptor (Homo sapiens) (UniProt P10275). The assay is described as follows: qHTS assay to identify small molecule agonists of the androgen receptor (AR) signaling pathway (AID 743036; active means well fitted activation curve with a large enough effect in the signal ratio in the repeat runs, with a control signal flat, not every such curve was filed as active; the % refers to the signal ratio). Put shortly:
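AR-bla HEK293 cells, 2,000/well; 4 h preincubation 37C/5% CO2; compound (DMSO) 16 h at 37C; LiveBLAzer B/G FRET substrate 2 h RT; fluorescence intensity read-out.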

Assay [13] shares this target. The assay is described as follows: qHTS assay to identify small molecule agonists of the androgen receptor (AR) signaling pathway using the MDA cell line (AID 743040; further: nearly all actives have a fitted effect of over 20% in size). Summed up: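 Luciferase read-out, ONE-Glo, 30 min RT. Cells: MDA-kb2 AR-luc, MMTV promoter with AR and GR response elements. Compound exposure 16 h, 37C, 0% CO2, after 5 h pre-incubation. qHTS agonist mode.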

Assay [14] in a line: qHTS assay to identify small molecule antagonists of the androgen receptor (AR) signaling pathway using the MDA cell line - cell viability counter screen (AID 743041; further: nearly all actives have a fitted effect of over 45% in size). Put shortly:
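Cytotoxicity counter screen: MDA-kb2 AR-luc cells, compound + R1881, 16 h, 37C, 0% CO2; CellTiter-Fluor added at 15.5 h, fluorescence read after 30 min.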

The target in assay [15] is Androgen receptor (Homo sapiens) (UniProt P10275). The assay is described as follows: qHTS assay to identify small molecule antagonists of the androgen receptor (AR) signaling pathway using the MDA cell line (AID 743042; further: nearly all actives have a fitted effect of over 55% in size). Put shortly: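 MDA-kb2 breast carcinoma cells carrying MMTV-luciferase (AR/GR responsive) were co-treated with compounds and the agonist R1881 for 16 h at 37C. Inhibition read as ONE-Glo luminescence; CellTiter-Fluor fluorescence measured in parallel for cytotoxicity.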
Chain of Androgen receptor (Homo sapiens) (P10275 whole entry, looked up): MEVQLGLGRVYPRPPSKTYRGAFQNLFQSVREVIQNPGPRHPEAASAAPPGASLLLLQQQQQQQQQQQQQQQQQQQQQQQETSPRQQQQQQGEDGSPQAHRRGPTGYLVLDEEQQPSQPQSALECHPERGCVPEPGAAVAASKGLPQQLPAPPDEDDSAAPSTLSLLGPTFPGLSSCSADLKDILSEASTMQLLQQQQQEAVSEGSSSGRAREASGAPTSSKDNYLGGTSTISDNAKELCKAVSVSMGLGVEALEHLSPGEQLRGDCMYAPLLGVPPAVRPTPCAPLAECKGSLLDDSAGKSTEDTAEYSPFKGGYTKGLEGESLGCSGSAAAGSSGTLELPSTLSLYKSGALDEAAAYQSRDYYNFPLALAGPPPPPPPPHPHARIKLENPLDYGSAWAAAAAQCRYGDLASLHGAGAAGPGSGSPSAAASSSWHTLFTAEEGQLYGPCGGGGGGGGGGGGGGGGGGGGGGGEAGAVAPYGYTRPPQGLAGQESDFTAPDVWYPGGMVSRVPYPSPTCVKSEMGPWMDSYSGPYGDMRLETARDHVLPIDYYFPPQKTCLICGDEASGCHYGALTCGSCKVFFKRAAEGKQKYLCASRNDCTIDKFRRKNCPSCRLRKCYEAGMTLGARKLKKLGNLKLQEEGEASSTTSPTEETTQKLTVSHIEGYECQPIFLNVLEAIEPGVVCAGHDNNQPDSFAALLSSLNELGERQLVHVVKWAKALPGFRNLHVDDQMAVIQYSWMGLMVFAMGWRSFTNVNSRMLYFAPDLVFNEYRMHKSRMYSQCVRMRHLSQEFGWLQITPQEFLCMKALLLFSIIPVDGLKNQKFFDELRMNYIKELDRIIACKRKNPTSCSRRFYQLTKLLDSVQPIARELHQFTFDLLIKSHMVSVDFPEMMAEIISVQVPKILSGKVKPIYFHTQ

A short description of assay [16]: qHTS assay for identifying genotoxic compounds that show differential cytotoxicity against isogenic chicken DT40 cell lines with known DNA damage response pathways - Rev3 mutant cell line (AID 743014). Further: nearly all actives have a fitted effect of over 55% in size. Further: potency means the concentration at half of the fitted maximal effect.
A short description of assay [17]: qHTS assay for identifying genotoxic compounds that show differential cytotoxicity against isogenic chicken DT40 cell lines with known DNA damage response pathways - Rad54/Ku70 mutant cell line (AID 743015). Further: nearly all actives have a fitted effect of over 60% in size. Further: potency means the concentration at half of the fitted maximal effect.
Assay [18] has as its target Androgen receptor (Homo sapiens) (UniProt P10275). The assay is described as follows: qHTS assay to identify small molecule antagonists of the androgen receptor (AR) signaling pathway (AID 743035; active means well fitted inhibition curve with a large enough effect in the signal ratio in the repeat runs, not every such curve was filed as active; the % refers to the signal ratio). Put shortly:
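Reporter HEK293 cells were exposed to compounds and R1881 overnight (16 h, 37C); beta-lactamase activity was then quantified by FRET fluorescence.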

Assay [19] concerns the target Glucocorticoid receptor (Homo sapiens) (UniProt P04150). Kind of assay: qHTS assay to identify small molecule agonists of the glucocorticoid receptor (GR) signaling pathway (AID 720691; active means well fitted activation curve with a large enough effect in the signal ratio in the repeat runs, not every such curve was filed as active; the % refers to the signal ratio). Summed up: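 Compounds in DMSO, alongside positive controls, were added to GR-bla HeLa reporter cells and incubated 18 h at 37 C; GRE-driven beta-lactamase was detected by fluorescence after 2 h with FRET substrate at room temperature.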

The target is the same in assay [20]. The assay is described as follows: qHTS assay to identify small molecule antagonists of the glucocorticoid receptor (GR) signaling pathway (AID 720692; active means well fitted inhibition curve with a large enough effect in the signal ratio in the repeat runs, not every such curve was filed as active; the % refers to the signal ratio). Summed up: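 In a 1536-well cell format, compounds were added 4 h after seeding GR-bla HeLa cells, together with dexamethasone at 5 nM final; reporter activity was measured by FRET-substrate fluorescence following 18 h at 37 C.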

Chain of Glucocorticoid receptor (Homo sapiens) (P04150 whole entry, looked up): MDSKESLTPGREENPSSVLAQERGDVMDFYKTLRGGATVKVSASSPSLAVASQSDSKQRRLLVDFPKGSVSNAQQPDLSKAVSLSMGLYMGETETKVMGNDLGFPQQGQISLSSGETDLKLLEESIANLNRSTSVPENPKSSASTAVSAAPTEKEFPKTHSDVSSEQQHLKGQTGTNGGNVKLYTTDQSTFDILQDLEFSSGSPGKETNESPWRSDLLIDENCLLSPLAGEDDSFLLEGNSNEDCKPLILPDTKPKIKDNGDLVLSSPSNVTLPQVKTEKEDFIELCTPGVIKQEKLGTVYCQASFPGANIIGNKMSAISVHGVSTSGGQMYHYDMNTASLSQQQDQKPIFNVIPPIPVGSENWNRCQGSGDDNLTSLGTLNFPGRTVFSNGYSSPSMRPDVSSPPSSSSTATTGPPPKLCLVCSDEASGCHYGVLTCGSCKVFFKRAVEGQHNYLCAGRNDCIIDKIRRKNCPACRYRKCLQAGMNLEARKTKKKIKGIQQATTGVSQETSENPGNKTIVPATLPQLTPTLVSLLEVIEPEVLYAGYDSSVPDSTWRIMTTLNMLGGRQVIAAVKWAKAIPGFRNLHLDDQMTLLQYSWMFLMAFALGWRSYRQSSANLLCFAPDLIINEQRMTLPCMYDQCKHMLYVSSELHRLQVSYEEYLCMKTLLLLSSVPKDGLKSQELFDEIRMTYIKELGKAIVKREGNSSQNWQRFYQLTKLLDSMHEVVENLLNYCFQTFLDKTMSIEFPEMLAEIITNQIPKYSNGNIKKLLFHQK

On to `CC(=O)NCc1c(I)c(NC(C)=O)c(I)c(C(=O)O)c1I`, for which the result in assay [1], in [2], in [3], in assay [4], in assay [5] and in [6] was inactive. For the same compound, the outcome in [7], in assay [8], in assay [9], in assay [12] and in assay [13] was inactive. The Potency entry in [10], in assay [11], in assay [14] and in [15] was “inactive” in each case.

For the compound `CC(=O)NCCCCCC(=O)O`, the compound was classed as inactive in [1], in assay [2], in assay [3], in [4], in assay [5] and in assay [6]. The compound was called inactive in assay [7], in [8] and in assay [9]. Also, the Potency result in [10], in [16], in [17], in assay [11] and in [14] was “inactive” throughout.

For `CC(CO)c1ccccc1` (stereo not given), the compound was classed as inactive in assay [1], in assay [2], in assay [3], in assay [4], in assay [5] and in assay [6]. The compound was classed as inactive in assay [7], in [8], in assay [12] and in assay [13]. The Potency result in assay [10], in [16], in assay [17], in assay [11], in [14] and in assay [15] was “inactive” in each case.

With `CC(C)=O`, the call in assay [1], in [2], in [3], in [4], in assay [5] and in [6] was inactive. The compound was classed as inactive in assay [7], in assay [8], in [9], in assay [12] and in [13]. Also, the Potency entry in assay [10], in assay [16], in [17], in assay [11], in [18] and in assay [14] was “inactive” each time. In addition, in assay [15], the Potency result was “inactive”.

On to `CCC(CC)CO`, for which the compound was classed as inactive in assay [1], in [2], in assay [3], in [4], in assay [5] and in [6]. The compound was classed as inactive in assay [7], in [8], in [9] and in assay [13]. Further, the Potency result in assay [10], in assay [16], in assay [17], in assay [11], in assay [18] and in [14] was “inactive” each time. Also, the Potency entry in assay [15] is “inactive”.

In the case of `CC(N)C(=O)OC(C)(C)Cc1ccc(Cl)cc1` (stereo not given), the outcome in [1], in assay [2], in assay [3], in [4], in assay [5] and in assay [6] was inactive. The outcome in assay [7], in [8] and in assay [9] was inactive. Further, the Potency in assay [10] was 21.1 µM (active). Moreover, the Potency result in assay [11] and in [14] was “inactive” throughout.

Turning to `COC(=O)c1ccccc1C(=O)c1ccc(OCCN2CCCCC2)cc1`, the compound was called inactive in assay [1], in assay [2], in assay [3], in assay [4], in assay [5] and in assay [6]. In addition, the result in assay [7], in assay [8] and in [9] was inactive. The Potency in [10] is 1.88 µM (active); in [16], 1.06 µM (active); in [17], 2.11 µM (active). The Potency entry in assay [11] and in assay [14] was “inactive” in each case.

For `COCCOC(=O)C1=C(C)NC(C)=C(C(=O)OC(C)C)C1c1cccc([N+](=O)[O-])c1` (stereo not given), the compound was classed as inactive in assay [1], in assay [2], in assay [3], in assay [4], in assay [5] and in assay [6]. Besides, the outcome in [7], in [8] and in assay [9] was inactive. The Potency is 26.6 µM (active) in assay [10], 26.6 µM (active) in [16] and 23.7 µM (active) in assay [17]. The Potency result in assay [11] and in assay [14] was “inactive” each time.

`OCCN(CCO)c1cccc(Cl)c1`: the compound was classed as inactive in assay [1], in assay [2], in [3], in assay [4], in assay [5] and in assay [6]. Besides, the result in assay [7], in [8], in [9], in [12] and in assay [13] was inactive. Further, the Potency result in assay [10], in assay [16], in assay [17], in assay [11], in assay [18] and in assay [14] was “inactive” throughout. The Potency result in assay [15] is “inactive”.

Consider `CC1=CCC(C(C)C)=CC1`, for which the compound was called inactive in assay [1], in assay [2], in assay [3], in [4], in assay [5] and in assay [6]. The result in [7], in assay [8] and in assay [9] was inactive. Further, the Potency result in assay [16], in assay [17], in assay [11] and in assay [14] was “inactive” in each case.

As for `O=C(CCN1CCN(CCO)CC1)N1c2ccccc2Sc2ccc(C(F)(F)F)cc21`, the outcome in assay [1], in [2], in assay [3], in assay [4], in [5] and in assay [6] was inactive. The result in [7], in [8], in assay [9], in [12] and in assay [13] was inactive. Also, the Potency is 26.6 µM (active) in assay [10] and 29.8 µM (active) in [16]. The Potency result in assay [11], in assay [18], in [14] and in assay [15] was “inactive” each time.

In the case of `O=C1CCCC(=O)O1`, the compound was called inactive in [1], in assay [2], in [3], in assay [4], in assay [5] and in assay [6]. Also, the compound was called inactive in [7] and in [8]. The Potency result in [10], in assay [16], in [17], in assay [11] and in assay [14] was “inactive” each time.

For the compound `O=S(=O)(O)CCN1CCN(CCO)CC1`, the outcome in assay [1], in assay [2], in assay [3], in assay [5], in [6] and in assay [7] was inactive. The compound was called inactive in assay [8], in assay [20] and in assay [9]. Also, the Potency result in assay [19], in assay [10], in assay [16], in assay [17] and in assay [11] was “inactive” each time.
